The results in this text go back to PubChem BioAssay (NCI).

This is part of a sample that, as a whole, favours compounds with a hit. Of some 83,000 tested, about 20% had one in any assay.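 Single-concentration screen, 48 h exposure, 96-well plates. Endpoint: percent growth. Below 10 = active.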 Unmarked numbers belong to inactive results. Calls of active or inactive are those of the source.

The assay deals with HL-60(TB) leukemia. Kind of assay: NCI-60 one-dose screen, 48 h (100 = growth as untreated, 0 = no growth, -100 = all killed). Conditions: 10 µM unless noted. The method, then:
Growth inhibition of the HL-60(TB) human tumor cell line is measured as a screen for anti-cancer activity. Cells are grown in 96 well plates and exposed to the test compound for 48 hours. Compounds are tested at a single concentration, which is 10^-5 M for most compounds. The reported endpoint is percent growth (GI% or GIPRCNT), where numbers from 0 - 100% represent growth inhibition, and numbers from -100% - 0 represent cell death. For example, a value of 40 represents 60% growth inhibition. A value of 0 means no net growth occurred over the course of the experiment. A value of -40 indicates 40% of cells at the beginning of the experiment died by the end of the experiment. A value of -100 means all cells are dead at the end of the experiment.
NCI-60 Human Tumor Cell Lines Screen was performed using the standard one-dose NCI protocol, which is described in more detail at https://dtp.cancer.gov/discovery_development/nci-60/default.htm.
Compounds with GIPRCNT values below 10 were considered active. Activity score was based on GIPRCNT using the following formula: […]
Score is 0 for GIPRCNT values of 100 or above, 50 for GIPRCNT values of 0, and 100 for GIPRCNT values of -100.
As for `COc1ccc(C(O)c2cc3c(N)c(C(=O)Nc4cccc(Br)c4)sc3nc2C)cc1` (stereo not given), the growth is -5.69% (active).

Consider `Cc1cn(-c2cc(C(=O)Nc3cccc(-n4ccc5c(NC(=O)c6ccccc6)nccc54)c3)cc(C(F)(F)F)c2)cn1`, for which the growth is 3.73% (active).

Turning to `Oc1[nH]c2ccccc2c1/C=c1/ccc2c(c1)N=C(c1cc(F)cc(F)c1)N=2`, the growth was 54.2%.

In the case of `CN(C)CCCNC1=C(Cl)C(=O)c2ccccc2C1=O`, the growth was 45.3%.

Regarding `C=CCN1C(=O)c2cccc3c(N4CCOCC4)ccc(c23)C1=O`, the growth is -5.15% (active).

Consider `COc1ccc(-c2nc(SCC(C)C)nc(Nc3ccc(C)cc3)c2C#N)cc1`, for which the growth was 92.3%.

As for `CCCCNc1ccc(-c2ccc(NCCCC)cc2)cc1`, the growth is 45.4%.

With `COc1ccc2nc3ccccc3c(NCc3ccc(C)cc3)c2c1`, the growth was 0.0372% (active).

For `COc1ccc2c(O)c(/C=C3\N=Nc4ncccc43)oc2c1C[C@@H]1CCNC[C@H]1F`, the growth was -23.3% (active).

As for `C[n+]1cccc(CC(=O)NO)c1`, the growth was 94.7%.

Turning to `Cc1cc(NC(=O)Nc2cccc3ccccc23)no1`, the growth was 99.5%.

Turning to `N#[N+]c1cnc([O-])[nH]c1=O`, the growth was 67.4%.

With `COc1cccc(Oc2ccccc2NC(=O)CNC(=O)c2cccc3ccccc23)c1`, the growth is -25.2% [5 µM] (active).

On to `COC(=O)[C@@H](C)CNS(=O)(=O)N(c1cc(C(F)(F)F)cc(C(F)(F)F)c1)C1CCN(Cc2ccc(F)cc2)CC1`, for which the growth is 31.3%.

Turning to `COc1ccc(/C=C/C(=O)c2cc3c(N)c(C(=O)Nc4cccc5ccccc45)sc3nc2C)cc1`, the growth was 81.9%.

`CCOc1ccc(-c2nc3ccc(-c4nc5ccc(N6CCN(C)CC6)cc5[nH]4)cc3[nH]2)cc1OCC`: the growth was 24.8%.

In the case of `C#C[C@]1(O)CCC2C3CCc4cc(OC5CCCC5)ccc4C3CC[C@@]21C` (stereo not given in full), the growth was 77%.

As to `COc1cc(C(=O)Nc2cc(O)c(CC=C(C)C)c(O)c2)cc2c1O[C@]1(C)CC[C@@H](O)C(C)(C)[C@H]1C2`, the growth is 5.12% (active).

For `COc1ccc(CN2CCc3c(Sc4ccccc4)nc(N)nc3C2=O)c(OC)c1`, the growth was 14.3%.

Regarding `Nc1nc(SCc2ccccc2)c2ncn(C3CCCC3)c2n1`, the growth is 75.2%.

Consider `CCCCCCCSc1ccc(C(=O)O)cc1`, for which the growth is 98.6%.

Regarding `CCCCCCC/C(=N\N=C(N)N)c1ccc(O)cc1`, the growth is 6.11% (active).

As for `CCCCCC/C=C\CCCCCCCCOc1ccc(CCOP(=O)(O)OCC[N+](C)(C)C)cc1`, the growth is -15.1% (active).

As for `O=C(O)COc1c(Cl)cc([N+](=O)[O-])cc1Cl`, the growth is 87.1%.

As to `C/C(=N\Nc1nc(C)cs1)c1cc2ccccc2o1`, the growth was 83.4%.

With `C#CC(F)(F)[C@]1(O)CCC2C3CCC4=CC(=O)CCC4=C3[C@@H](c3ccc(N(C)C)cc3)C[C@@]21C` (stereo not given in full), the growth was 56%.

As to `CC(=O)c1ccc(C(C)(C)C)cc1`, the growth is 100%.

Turning to `COC(=O)C1=C(C(=O)ON)C2C=CC1(C(Cc1ccccc1)Nc1ccccc1)O2` (stereo not given), the growth was 18.9%.

For `COc1cc(/C=C2\CN(S(=O)(=O)c3ccccc3)C/C(=C\c3cc(CN4CCCCC4)c(O)c(OC)c3)C2=O)cc(CN2CCCCC2)c1O`, the growth is -37.6% (active).

With `O=C1CCCC=CC[C@H]2C=C(Cl)C(=O)C2=CC[C@H](CCCCC(F)(F)F)OC(=O)CCCC=CC[C@H]2C=C(Cl)C(=O)C2=CC[C@H](CCCCC(F)(F)F)OC(=O)CCCC=CC[C@H]2C=C(Cl)C(=O)C2=CC[C@H](CCCCC(F)(F)F)O1`, the growth was 27.6% [6.25 µM].

In the case of `Cc1[nH]c(N=Nc2ccccc2)nc1N=Nc1ccccc1`, the growth is 8.83% (active).

Take `O=C(/C=C/c1ccccc1Br)c1cccc(OCCCCOc2cccc(C(=O)/C=C/c3ccccc3Br)c2)c1`: the growth is 92%.

Turning to `CCc1ccc(-c2ccc(-n3nc(C)c4c(N)nc(Cc5ccccc5)nc43)cc2)cc1`, the growth is 65%.

On to `COC(=O)c1cc(Br)ccc1O`, for which the growth is 97.8%.

As to `CC(C)CCC[C@@H](C)[C@H]1CC[C@H]2[C@@H]3CC=C4C[C@@H](OC(=O)Cc5ccc(N(CCCl)CCCl)cc5)CC[C@]4(C)[C@H]3CC[C@]12C`, the growth was 86.9%.

On to `COc1ccc(/C=C2/SC(=O)N(CC(=O)N3CCN(c4cc5c(cc4F)c(=O)c(C(=O)O)cn5C4CC4)CC3)C2=O)cc1`, for which the growth is 105%.

For `CCOC(=O)C1=C(c2ccccc2)N=C2N(c3ccccc3)N=C(C(C)=O)N2C1c1ccc(Br)cc1` (stereo not given), the growth was 96.2%.

Take `O=C(NCc1cccc(CNC(=O)Nc2nc3ccccc3[nH]2)c1)Nc1nc2ccccc2[nH]1`: the growth is 10.1%.

As for `COc1ccc(C(=O)N2c3ccccc3Sc3ccccc32)c(OC)c1`, the growth was 0.583% (active).

Consider `Cc1c2cnccc2c(C)c2c1c1cc(CO)ccc1n2C`, for which the growth was -20% (active).
